# The whole screen tested about 2,100 compounds, of which about 260 (12%) were called active. Not shown: some 58% with an inconclusive outcome. The call rests on the fitted dose curve; in most records, active means well fitted cell-killing curve with a large enough effect; inconclusive means small, poorly fitted or top-dose-only effect, or effect the other way; inactive means flat fitted curve, though single readings scatter. The list shows a part of the results.
# Experiment: Viability Counterscreen for Confirmatory qHTS for Inhibitors of ATXN expression; further: nearly all actives have a fitted effect of over 50% in size
# Conditions: HEK-293 ATXN2-luc cells viability, CellTiter-Fluor, 24 h; activity change, negative = cytotoxicity: at the top concentration
# Outline: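 Cells with an ATXN2-luciferase reporter were dosed in a dilution series for 24 h at 37 degrees C. Viability was read first with Gly-Phe-AFC at 25 uM final (fluorescence, ex 405/em 540), then SteadyGlo luminescence. Medium-only wells defined 100% inhibition.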
# Potency means the concentration at half of the fitted maximal effect.
SMILES,"activity change, negative = cytotoxicity",Potency
CC(=O)NC(c1cccs1)c1cc([N+](=O)[O-])c2cccnc2c1O (configuration not stated),–,12.6 µM (active)
NS(=O)(=O)c1ccc(CCNC(=O)c2cc(-c3ccccn3)nc3ccc(Br)cc23)cc1,–,35.5 µM (active)
COC(=O)C1=C(C)N(Cc2ccccc2)C(=NCCc2cccnc2)N[C@H]1c1ccc(Br)cc1,–,22.4 µM (active)
CC(C)Nc1nc(-c2ccccn2)nc(-c2ccccc2)c1C#N,-20.8% [at 57.5 µM] (inactive),–
OC(c1ccccc1)(c1nc(-c2cc3ccccc3o2)cs1)C(F)(F)F (configuration not stated),-13% [at 57.5 µM] (inactive),–
O=C(Nc1ccc(F)cc1)c1sccc1SCc1cccc(C(F)(F)F)c1,-26.1% [at 57.5 µM] (inactive),–
O=C(CN1C(=O)c2ccccc2S1(=O)=O)c1ccc(O)c(O)c1,-1.02% (inactive),–
CCOC(=O)C1CCN(C(=O)c2c(C)oc3c2C(=O)c2ccccc2C3=O)CC1,–,25.1 µM (active)
O=C(NC(c1ccccc1)c1c(O)ccc2ccccc12)c1ccccc1Cl (configuration not stated),-20.7% (inactive),–
C/C(=N\Nc1cc(N2CCOCC2)nc(C)n1)c1cccc([N+](=O)[O-])c1,-4.32% (inactive),–
COc1ccccc1NC(=O)Nc1nc(CC(=O)N2CCN(c3ccccc3)CC2)cs1,-22% [at 57.5 µM] (inactive),–
O=[N+]([O-])c1ccc(/C=N/N=C/c2ccc([N+](=O)[O-])o2)o1,–,7.94 µM (active)
CCOc1ccccc1NC(=O)CCCc1nc2ccccc2c(=O)[nH]1,-11% (inactive),–
COC(=O)c1sc(NC(=O)c2ccc(OC)cc2OC)nc1C,-11.6% [at 57.5 µM] (inactive),–
COc1cc(C)c(C(=O)CC(=O)c2c(C)cc(OC)cc2C)c(C)c1,-4.26% (inactive),–
Clc1ccc(SCc2cc(N3CCOCC3)nc(-c3ccccn3)n2)cc1,–,10 µM (active)
Cc1nc(N2CCN(Cc3ccc4c(c3)OCO4)CC2)c2oc3ccccc3c2n1,-27% (inactive),–
Cn1c(/C=C/c2ccc(Cl)cc2Cl)c([N+](=O)[O-])c(=O)n(C)c1=O,–,22.4 µM (active)
C/C(=N\NC(=O)c1cc(-c2cccnc2)nc2ccccc12)c1ccc(O)cc1O,–,11.2 µM (active)
COc1cccc(/C=N/NC(=O)c2cc3c(OC)cccc3[nH]2)c1O,-32.3% [at 57.5 µM] (inactive),–
CC1CCCCC1NC(=O)/C(C#N)=C/C=C/c1ccccc1[N+](=O)[O-] (configuration not stated),–,2.82 µM (active)
Cc1cc(C)c(S(=O)(=O)/N=C2\C=C(Nc3ccc(C(=O)O)cc3)C(=O)c3ccccc32)c(C)c1,–,3.16 µM (active)
CC(SC(C)C(=O)NN=Cc1cccc(Cl)c1)C(=O)NN=Cc1cccc(Cl)c1 (configuration not stated),-28.8% (inactive),–
CC[n+]1c(C=C2C=C(C)OC(C)=C2)sc2ccccc21,–,11.2 µM (active)
Cc1csc2c(N3CCN(C(=O)Nc4ccc(Cl)c(Cl)c4)CC3)ncnc12,-12.7% (inactive),–
CCN(CC)CCC(c1ccc2c(c1)OCO2)c1c(OC)cc(OC)c2c(-c3ccccc3)cc(=O)oc12 (configuration not stated),–,20 µM (active)

SMILES,"activity change, negative = cytotoxicity",Potency
O=C(N/N=C\c1ccc([N+](=O)[O-])s1)c1cncc(Br)c1,–,11.2 µM (active)
CCN(CC)CCCNc1nc2ccccc2c2nc(-c3ccncc3)nn12,–,25.1 µM (active)
c1ccc(CN=C(NCc2ccccc2)NCc2ccccc2)cc1,–,31.6 µM (active)
COc1ccc2nc(NC(=O)C3CCN(S(=O)(=O)c4cccs4)CC3)sc2c1,-16.7% (inactive),–
O=C(CNC(=O)C1COc2ccccc2O1)N/N=C/c1ccc(O)cc1O (configuration not stated),-22.9% (inactive),–
CN(Cc1ccccc1)C(=O)c1ccc(Nc2nc(C(N)Cc3ccccc3)cs2)nc1 (configuration not stated),–,14.1 µM (active)
Cn1c(=O)c2cc(NC(=O)Nc3cccnc3)ccc2n1Cc1ccc(Cl)cc1,-14.8% [at 57.5 µM] (inactive),–
Cc1cccc(N2CCN(C(=O)CNC(=O)Cc3ccccc3)CC2)c1C,-15.8% (inactive),–
Cn1c(=O)c2c(nc(SCCN3CCOCC3)n2Cc2cccc3ccccc23)n(C)c1=O,-9.68% (inactive),–
COC(=O)Cc1[nH]n(-c2nc3ccccc3s2)c(=O)c1C(C)=Nc1ccc(C)cc1,-25% [at 57.5 µM] (inactive),–
CCOc1ccc(CCNC(=O)c2ccc(OCc3c(C)noc3C)cc2)cc1OCC,-11.7% (inactive),–
Clc1c(Cl)c(Cl)c2n[nH]nc2c1Cl,-17.4% [at 57.5 µM] (inactive),–
O=C1CCCC(O)=C1C=NCc1ccccc1,2.46% (inactive),–
O=C(NC(=S)NCc1nc2ccccc2[nH]1)c1ccc(F)cc1,-4.93% (inactive),–
Cc1nn2c(NCc3ccccn3)c3c(nc2c1-c1ccccc1)CCC3,–,11.2 µM (active)
CCOc1ccc(C(=O)Nc2ccc(Cc3ccncc3)cc2)cc1Br,-20.8% [at 57.5 µM] (inactive),–
CCn1c(COc2ccccc2C)nnc1SCC(=O)N1CCN(c2ccccc2)CC1,-30% [at 57.5 µM] (inactive),–
COc1ccc(C)cc1Nc1nc(C)nc2sc(C)cc12,-13.3% (inactive),–
COc1ccc(C(=O)N/N=C/c2ccc(N(C)c3ccccc3)cc2)cc1,8.41% (inactive),–
Oc1c(C(c2ccccn2)N2CCC(Cc3ccccc3)CC2)cc(Cl)c2cccnc12 (configuration not stated),–,25.1 µM (active)
NC(=S)n1[nH]c(-c2ccc([N+](=O)[O-])cc2)c(N=Nc2cccc(Cl)c2)c1=O,–,11.2 µM (active)
Cc1cc(NC(=O)CSc2nccn2-c2cccc(C)c2C)no1,-14.2% (inactive),–
CCn1c2ccccc2c2cc(NC(=O)COC(=O)C3CCC(=O)N3)ccc21 (configuration not stated),-15.2% [at 57.5 µM] (inactive),–
COc1cc([N+](=O)[O-])cc(/C=N/NC(=O)c2ccc(NC(=O)c3ccc(C)cc3)cc2)c1O,–,1.78 µM (active)
Cc1cnc(NC(=O)C2CC(=O)N(c3cccc(Cl)c3)C2)s1 (configuration not stated),-21% (inactive),–
Cc1cc(NC(c2cccnc2)c2ccc3cccnc3c2O)no1 (configuration not stated),–,8.91 µM (active)

SMILES,"activity change, negative = cytotoxicity",Potency
CSCC[C@H](NC(=O)OC(C)(C)C)C(=O)N/N=C/c1cccc2cccnc12,-27.5% [at 57.5 µM] (inactive),–
O=C(O)CSc1cc(NS(=O)(=O)c2ccc(Cl)cc2)c2ccccc2c1O,–,35.5 µM (active)
COC(=O)c1ccc(/C=C2/SC(=S)N(CCCC(=O)Nc3ccccn3)C2=O)cc1,–,28.2 µM (active)
OC[C@@H]1CN(Cc2ccc(-c3ccccc3)cc2)C[C@H](n2cnc3c(Nc4ccccc4)ncnc32)O1,–,20 µM (active)
O=C1C=Cc2cccc3ccc(O)c1c23,4.45% (inactive),–
Cc1cc(SCC(=O)NN)c2cc(Br)ccc2n1,-20.4% [at 57.5 µM] (inactive),–
O=C(CP(=O)(c1ccccc1)c1ccccc1)N/N=C/c1cc(Br)cc(Br)c1O,1.93% (inactive),–
Cc1cc(Cl)c(C(=O)Nc2cccc(C(F)(F)F)c2)c(C)n1,-20.8% [at 57.5 µM] (inactive),–
O=C(Nc1ccc(NC(=O)c2ccc(Cl)cc2Cl)cc1)c1cccs1,-22.4% [at 57.5 µM] (inactive),–
CC(C)CCNC(=O)COc1cccc2c1OC(C)(C)C2,-12.4% [at 57.5 µM] (inactive),–
Brc1cnc2nc(SCc3nc4ccccc4[nH]3)[nH]c2c1,-3.43% (inactive),–
Cc1cc(C2=NNC(=NC3CC3)SC2)c(C)n1-c1ccccc1F,-26.7% (inactive),–
O=C(CN1C(=O)c2ccccc2S1(=O)=O)c1ccc(Cl)cc1Cl,-6.86% [at 57.5 µM] (inactive),–
CCCCCCc1cc2cc(C(=O)Nc3ccccc3)c(=O)oc2cc1O,14.7% (inactive),–
S=C(NCc1ccc(Cl)cc1Cl)NC1CCCCC1,-9.63% (inactive),–
O=C(Nc1ccc(Cl)cc1)Nc1nc(-c2sccc2Br)cs1,–,10 µM (active)
COc1ccc(N2CCN(c3cc(C)nc4ccc(OC)cc34)CC2)cc1,-28.2% (inactive),–
COc1ccc2nc(C)c3c(c2c1)OC(C(C)(Cl)Br)C3 (configuration not stated),-19.2% (inactive),–
CCOc1ccccc1C(=O)Nc1ccc2nc(N3CCN(c4ncccn4)CC3)cc(C)c2c1,–,11.2 µM (active)
COc1ccc(OCCNC(=O)C2(C)CCN2Cc2ccc3ccccc3c2)cc1 (configuration not stated),-28.2% [at 57.5 µM] (inactive),–
NS(=O)(=O)c1ccc(Nc2nc(-c3ccc(F)cc3)cs2)cc1,-8.41% (inactive),–
COc1cc(/C=C/C(=O)Nc2ccc(OC)c(S(=O)(=O)N3CCOCC3)c2)ccc1OCC#N,-23% (inactive),–
Cn1c(S(=O)(=O)c2ccc([N+](=O)[O-])cc2)nc(Br)c1Br,-5.53% (inactive),–
c1nc(CCO[C@H]2CCCCO2)cc2cc3c(cc12)OCO3,-10.3% (inactive),–
CCN(CC)S(=O)(=O)c1ccc(NC(=O)Nc2cccc(C(F)(F)F)c2)cc1,-22.7% (inactive),–
Cc1cc(C)nc(NNS(=O)(=O)c2ccc(F)c(Cl)c2)n1,-5.02% (inactive),–

SMILES,"activity change, negative = cytotoxicity",Potency
O=C(NCCc1csc(-c2ccc(Cl)cc2)n1)c1ccco1,-29% [at 57.5 µM] (inactive),–
COc1ccc(Cl)cc1NC(=O)Nc1cccc([N+](=O)[O-])c1C,-5.63% (inactive),–
Cc1cccc(OCCCC(=O)Nc2nccs2)c1,1.34% (inactive),–
COc1ccc(-c2sc3ccc(OC)cc3c2-c2ccc(O)cc2)cc1,-24.2% (inactive),–
O=[N+]([O-])c1cc(Cl)c(O)c2ncccc12,–,11.2 µM (active)
OCCNc1c2ccccc2nc2c(F)c(F)c(F)c(F)c12,19.5% [at 57.5 µM] (inactive),–
NNc1nc(N)c2c(n1)-c1ccccc1CC21CCCC1,-20.9% [at 57.5 µM] (inactive),–
CC(=O)c1cccc(-c2csc3ncnc(Sc4nnnn4C)c23)c1,–,11.2 µM (active)
CCc1nc2c(OCCOc3ccc(F)cc3)cccn2c1N(C)C(=O)c1ccco1,-9.27% [at 57.5 µM] (inactive),–
Cc1cc(N2CCN(c3nc(-c4ccccc4)cs3)CC2)c2ccccc2n1,-13.9% (inactive),–
O=C(NC1=CC(=O)c2ccccc2C1=O)c1ccccc1,–,14.1 µM (active)
CCOc1ccccc1NC(=O)N1CCC(c2nc3ccccc3[nH]2)CC1,-18.1% (inactive),–
COc1cc(Nc2ncc3c(n2)CCN(C(=O)Nc2ccc(C(C)C)cc2)C3)cc(OC)c1OC,-27.8% (inactive),–
O=C1c2cccc3cc([N+](=O)[O-])cc(c23)C(=O)N1CCN1CCCC1,–,3.16 µM (active)
Cc1cc(C)cc(NC(=O)CSc2nc3[nH]ncc3c(=O)[nH]2)c1,-5.78% (inactive),–
COC1=C(c2ccccc2)C(=O)c2ccccc2C1=O,-26.8% (inactive),–
COc1ccccc1OCCN1CSC(=S)N(C)C1,–,20 µM (active)
Cc1ccc(-c2ccc(/C=N/c3ncn[nH]3)o2)cc1Cl,-16.1% (inactive),–
CCc1ccc(OCC(=O)N/N=C(\C)c2ccc(O)cc2O)cc1,-4.52% (inactive),–
COc1cccc(N2CCN(c3nc(-c4ccccc4C)cc(=O)[nH]3)CC2)c1,-27.9% (inactive),–
Cc1cc(C)cc(NC(=O)CCC(=O)Nc2cc(C)on2)c1,-6.58% (inactive),–
Cc1ccc(NC(=O)CNC(=O)c2cccc(Cl)c2)nc1,-22.1% [at 57.5 µM] (inactive),–
O=C(CNC(=O)c1ccccc1Br)N/N=C/c1cc(Br)ccc1O,-2.53% (inactive),–
COc1ccc(C)cc1NC(=O)C(Sc1nnc(-c2ccncc2)n1-c1ccc(Cl)cc1)c1ccccc1 (configuration not stated),-12.9% (inactive),–

# Source: PubChem BioAssay AID1745850 (National Center for Advancing Translational Sciences (NCATS), 2022)
